The record followed here is PubChem BioAssay.

“And” between values parts separate entries of the source, which are not always exact repeats. Equal entries are not always repeated. Results filed as inconclusive are left out. For some assays here: Entries with a potency or affinity are not part of this list. The source made the active and inactive calls.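 Rule for the calls, unless noted: active = compounds whose cell count with miR-34 switched on is under 0.7 times the count with it off; inactive = the rest.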

A short description of experiment [1]: polyglutamine-triggered caspase-3 activation inhibitors, cell-based (AID 1583). As to conditions: polyglutamine-induced caspase-3 activation, cell assay; stronger effect = higher value;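 tested at 10 µM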.
A short description of experiment [2]: suppressors of polyQ aggregation in yeast, 75Q-TubU reporter (AID 1593). The conditions noted are these: Yeast 75Q polyglutamine aggregation reporter.
Experiment [3] can be described thus: rescue of polyQ-huntingtin neuronal dysfunction in worms, whole organism, C. elegans mechanosensory neurons, N-terminal huntingtin (AID 1599). As to conditions: touch response, stronger effect = higher value.
A short description of experiment [4]: inhibitors of mitochondrial cytochrome c release, biochemical, purified mitochondria (AID 1603).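 Note: mouse liver mitochondria challenged with calcium chloride; signal normalized to the plate average as 100%.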 The conditions noted are these: stronger effect = lower value.
Experiment [5] is described as follows: inhibitors of polyQ protein aggregation (AID 1604). As to conditions: polyglutamine-induced protein aggregation inhibition assay; stronger effect = higher value; tested at 2.5 µM.
A short description of experiment [6]: enhancers of glutamate uptake in motor neurons, MN-1 cell line (AID 1612).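 Note: tested at 1 µM final; 0% = mean of DMSO vehicle wells on each plate; positive means more glutamate uptake than control and negative means less.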 As to conditions: MN-1 motor neuron cells, stronger effect = higher value.
Experiment [7] is described as follows: suppressors of polyglutamine aggregation in yeast, 75Q-TubH (AID 1616). As to conditions: S. cerevisiae 75Q-TubH polyglutamine aggregation suppression; stronger effect = higher value.
Experiment [8] is described as follows: hESC survival regulators, cell-based (AID 493140; call rule not given here;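 note: cells exposed to compounds for four days before counting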). The conditions noted are these: human embryonic stem cell survival screen; stronger effect = higher value.
Experiment [9] can be described thus: liver-stage malaria parasite growth inhibition, primary screen, cell-based, HepG2, luciferase luminescence, HepG2 viability (AID 624349; in the data active = parasite load remaining mostly below about 12%, no sharp cut-off; inactive = mostly above about 10%;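 note: 100% = mean of DMSO negative control wells on the same plate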). As to conditions: P. berghei liver stage in HepG2, luciferase luminescence, concentration not given here; parasite load remaining: stronger effect = lower value; viability: measured here: HepG2 viability without parasites.
Experiment [10] addresses 6-phosphogluconate dehydrogenase, decarboxylating (Homo sapiens) (UniProt P52209). In words: 6PGD enzyme inhibitors, primary screen, biochemical, human, recombinant enzyme, NADPH absorbance (AID 1159550;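 active = at least 20% inhibition of 6-phosphogluconate dehydrogenase activity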). The conditions noted are these: recombinant 6PGD, NADPH absorbance 341 nm; at 10 µM; stronger effect = higher value.
A short description of experiment [11]: differential killing of epithelial or mesenchymal cells, primary screen, imaging, PC-3E GFP, TEM4-18 mCherry, co-culture (AID 1345086;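 active = compounds killing one labelled cell type while sparing the other, by normalised counts and ratio limits, not self-fluorescent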;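 for all read-outs here: cells exposed to compound for 72 h before imaging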;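 for red/green cell ratio (normalised): normalised mesenchymal count divided by normalised epithelial count so high means epithelial killing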). The conditions noted are these: imaging cell counts, at 1 µM; for red/green cell ratio (normalised): actives lie on both sides, counts scaled to control wells, 1 = unselective.
Experiment [12] in a line: SU-DIPG-VI glioma cell viability, MIPE4.0 library, CellTiter-Glo luminescence, qHTS (AID 1347066; cut-off not given, nearly all actives have AC50 up to about 30 µM;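 note: cells exposed to compound for 48 hours before readout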). As to conditions: CellTiter-Glo ATP luminescence.
The nature of experiment [13]: sensitizers of A549 cells to miR-34 induction, primary screen, imaging, A549 dox-inducible miR-34, nuclei and caspase counts (AID 1347080). The conditions noted are these: A549 miR-34 inducible, Hoechst nuclei count, 48 h.
Experiment [14] in a line: survival rescue of mitochondrial mutant cells in low glucose, primary screen, MELAS cybrids, Rieske KO mouse fibroblasts, CellTiter-Glo (AID 1508586;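 active = mean z-score across replicates of 1.96 or higher in either the MELAS or the Rieske mutant cell line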;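 note: z relative to plate mean and SD of compound and empty wells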). A general note: ATP-based viability assays read luminescence as a measure of living cells.
The target of experiment [15] is Mitogen-activated protein kinase 7 (Homo sapiens) (UniProt Q13164). In words: ERK5 transactivation activators in reporter cells, primary screen, cell-based, HTS (AID 1508626;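 active = luciferase signal above three times the same-plate solvent-only control wells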;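 note: luciferase driven by Gal4-ERK5 fusion binding five Gal4 sites before minimal TATA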). The conditions noted are these: HeLa Gal4-ERK5 transactivation, 18 h, at 5 µM, stronger effect = higher value.
Experiment [16] can be described thus: viability rescue of complex I mutant cybrids, primary screen, cell-based, galactose medium, ATP luminescence (AID 1645843;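 active = z-score of at least 1.8 in each of two replicates, scored against plate mean and spread of sample wells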;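 note: positive z means more ATP and so rescue of galactose-driven cybrid death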). As to conditions: complex I mutant cybrid cells, 72 h, stronger effect = higher value.
For experiment [17], the target named is NAD(+) hydrolase SARM1 (Homo sapiens) (UniProt Q6SZW1). In words: SARM1 TIR NADase inhibitors, cell lysate, NAD-Glo luminescence (AID 1508614;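 active = compound whose remaining NAD level is above about 45 nM, limit read from the data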;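 note: higher remaining NAD means stronger inhibition of SARM1 NADase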). As to conditions: SAM-TIR HEK293T lysate NADase, at 1 µM, stronger effect = higher value.
[18] abbreviates: measured here: epithelial PC-3E GFP cell survival.
Setting [19] is: measured here: mesenchymal TEM4-18 mCherry cell survival.
Where [20] appears, read: stronger effect = lower value, cell number ratio, induced over uninduced.
Setting [21] is: measured here: relative caspase fold change +Dox/-Dox.
Where [22] appears, read: measured here: total cells with miR-34 induction, stronger effect = lower value.
Setting [23] is: measured here: total cells without miR-34 induction.
Setting [24] is: MELAS cybrid survival, CellTiter-Glo 48 h, stronger effect = higher value.
[25] abbreviates: Rieske KO mouse fibroblast survival, CellTiter-Glo 72 h.

Chain of Mitogen-activated protein kinase 7 (Homo sapiens) (Q13164 whole entry, looked up, the tested form may be a part): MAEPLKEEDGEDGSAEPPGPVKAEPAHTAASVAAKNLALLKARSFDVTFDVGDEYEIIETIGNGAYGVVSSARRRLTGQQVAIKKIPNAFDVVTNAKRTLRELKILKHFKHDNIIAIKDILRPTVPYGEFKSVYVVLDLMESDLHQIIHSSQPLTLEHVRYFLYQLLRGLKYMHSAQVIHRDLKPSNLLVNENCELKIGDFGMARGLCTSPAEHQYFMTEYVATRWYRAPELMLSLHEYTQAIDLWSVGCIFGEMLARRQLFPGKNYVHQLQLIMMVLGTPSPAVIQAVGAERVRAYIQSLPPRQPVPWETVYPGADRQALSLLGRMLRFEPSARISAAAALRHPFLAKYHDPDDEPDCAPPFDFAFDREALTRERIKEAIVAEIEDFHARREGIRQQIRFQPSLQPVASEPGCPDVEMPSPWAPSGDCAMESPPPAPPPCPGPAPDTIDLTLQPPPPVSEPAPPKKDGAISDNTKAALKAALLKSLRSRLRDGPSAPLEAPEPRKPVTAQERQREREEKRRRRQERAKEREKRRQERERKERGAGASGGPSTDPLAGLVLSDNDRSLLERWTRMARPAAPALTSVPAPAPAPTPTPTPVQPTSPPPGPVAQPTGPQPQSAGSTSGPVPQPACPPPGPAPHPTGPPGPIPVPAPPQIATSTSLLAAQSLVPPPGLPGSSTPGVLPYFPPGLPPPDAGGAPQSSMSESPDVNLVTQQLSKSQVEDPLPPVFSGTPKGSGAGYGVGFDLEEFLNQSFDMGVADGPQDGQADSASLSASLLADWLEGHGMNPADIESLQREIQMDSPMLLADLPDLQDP
Chain of 6-phosphogluconate dehydrogenase, decarboxylating (Homo sapiens) (P52209 whole entry, looked up): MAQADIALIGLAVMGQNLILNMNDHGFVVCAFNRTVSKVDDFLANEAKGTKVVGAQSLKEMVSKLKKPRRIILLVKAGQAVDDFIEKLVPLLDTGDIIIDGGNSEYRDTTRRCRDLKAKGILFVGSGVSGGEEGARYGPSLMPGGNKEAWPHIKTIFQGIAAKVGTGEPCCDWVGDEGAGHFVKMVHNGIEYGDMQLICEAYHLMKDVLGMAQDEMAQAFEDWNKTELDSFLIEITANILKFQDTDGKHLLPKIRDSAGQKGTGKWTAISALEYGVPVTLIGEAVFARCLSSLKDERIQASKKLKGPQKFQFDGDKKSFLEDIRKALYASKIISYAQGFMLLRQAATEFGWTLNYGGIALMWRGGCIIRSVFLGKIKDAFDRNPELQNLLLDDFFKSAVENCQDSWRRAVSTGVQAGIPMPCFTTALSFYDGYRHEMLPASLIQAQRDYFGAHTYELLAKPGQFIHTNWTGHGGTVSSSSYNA
Chain of NAD(+) hydrolase SARM1 (Homo sapiens) (Q6SZW1 whole entry, looked up): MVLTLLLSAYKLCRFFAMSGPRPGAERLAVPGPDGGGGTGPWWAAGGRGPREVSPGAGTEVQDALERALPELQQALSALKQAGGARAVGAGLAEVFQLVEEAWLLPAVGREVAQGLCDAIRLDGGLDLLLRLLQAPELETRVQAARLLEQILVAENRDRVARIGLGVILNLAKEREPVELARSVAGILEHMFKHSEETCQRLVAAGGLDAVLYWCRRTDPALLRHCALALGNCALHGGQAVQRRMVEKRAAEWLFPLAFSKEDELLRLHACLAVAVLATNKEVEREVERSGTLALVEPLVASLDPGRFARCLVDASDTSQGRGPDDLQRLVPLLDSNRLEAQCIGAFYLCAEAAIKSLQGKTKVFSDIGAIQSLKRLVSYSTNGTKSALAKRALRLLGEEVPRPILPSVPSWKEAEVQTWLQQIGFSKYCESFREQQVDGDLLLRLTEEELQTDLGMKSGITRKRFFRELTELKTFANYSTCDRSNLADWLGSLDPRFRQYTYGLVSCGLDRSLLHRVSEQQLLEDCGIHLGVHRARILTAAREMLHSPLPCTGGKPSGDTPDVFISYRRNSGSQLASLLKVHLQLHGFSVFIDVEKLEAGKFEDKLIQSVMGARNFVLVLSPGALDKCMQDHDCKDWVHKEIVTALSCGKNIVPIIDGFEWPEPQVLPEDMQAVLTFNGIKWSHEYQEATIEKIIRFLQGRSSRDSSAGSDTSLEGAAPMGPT

`c1coc(CNc2ncnc3nc[nH]c23)c1`: the inhibition (usually the change of the read-out against control, counted positive when it falls) in [1] is 6.38%; in [10], 6.86% (inactive). Also, the score in experiment [2] is 1.14. The compound further registered a rescue above control in experiment [3] of 19.9. In addition, in [4], the cytochrome c release ratio turned out to be 1.1. Moreover, the inhibition of aggregation in [5] is 68.2%. The glutamate uptake change in [6] was -3.65%. In addition, the aggregation suppression score in [7] is 0.807. For the same compound, the survival in experiment [8] is 3.5 (inactive). In experiment [9], the parasite load remaining was 122% (inactive) and 193% (inactive). In addition, in [9], the viability (as a rule, a read-out of living cells in per cent, often relative to untreated cells) was 98% and 74%. For the same compound, in [11], the red/green cell ratio (normalised) was 1.01 (inactive). The normalised cell number in experiment [11] (setting [18]) amounted to 1.05; in experiment [11] (setting [19]) it was 1.07. Besides, in experiment [12], the compound was called inactive. The fold change in [13] (setting [20]) is 1.04 (inactive) and 1.1 (inactive); in experiment [13] (setting [21]), 0.935 and 0.585. Besides, the cell count in [13] (setting [22]) is 8620 and 8070; in experiment [13] (setting [23]), 8250 and 7310. For the same compound, the z-score in [14] (setting [24]) was -0.185 (inactive) and -0.0285 (inactive); in [14] (setting [25]), -0.0997 and -0.188. Also, in experiment [15], the luciferase signal is 84 AU (inactive).
For `CN1C2CCC1CC(OC(=O)C(CO)c1ccccc1)C2` (stereo unspecified), the inhibition is -7.62% in experiment [1] and -2.64% (inactive) in [10]. Besides, the score in experiment [2] worked out at 1.48. This compound showed a rescue above control in experiment [3] of -4.85. The cytochrome c release ratio in [4] turned out to be 1.14. The inhibition of aggregation in experiment [5] was 83.1%. Moreover, the glutamate uptake change in experiment [6] stood at 7.04%. For the same compound, the aggregation suppression score in experiment [7] came to 1.57. In addition, the survival in experiment [8] is 7.25 (inactive). Further, the red/green cell ratio (normalised) in experiment [11] is 1.05 (inactive). In addition, the normalised cell number in experiment [11] (setting [18]) stood at 0.95; in [11] (setting [19]), 1. Moreover, in experiment [12], the call was inactive. Further, the z-score in experiment [14] (setting [24]) is -0.14 (inactive); in experiment [14] (setting [25]), -0.261; in [16] it was 0.025 (inactive) and 0.13 (inactive).
In the case of `NC[C@H]1O[C@H](O[C@H]2[C@H](O)[C@@H](O[C@H]3O[C@H](CO)[C@@H](O)[C@H](N)[C@H]3O)[C@H](N)C[C@@H]2N)[C@H](N)C[C@@H]1O`, the parasite load remaining in [9] was 155% (inactive) and 39.4% (inactive) and 27.1% (inactive). In addition, the viability in experiment [9] is 107% and 98% and 71.5%. For the same compound, the inhibition in experiment [10] was -0.0775% (inactive). Further, the red/green cell ratio (normalised) in experiment [11] was 1.17 (inactive). The normalised cell number is 0.88 in [11] (setting [18]) and 1.03 in experiment [11] (setting [19]). Further, the compound was called inactive in [12]. Moreover, the fold change in [13] (setting [20]) is 0.865 (inactive) and 0.994 (inactive) and 0.887 (inactive); in [13] (setting [21]) it was 1.22 and 2.22 and 1.69. Also, the cell count in experiment [13] (setting [22]) was 8760 and 12000 and 9090; in [13] (setting [23]) it was 10100 and 12100 and 10300. Moreover, the z-score was 0.333 (inactive) and -0.0714 (inactive) in experiment [14] (setting [24]); 0.434 and -0.898 in experiment [14] (setting [25]); 0.605 (inactive) in [16]. Further, the remaining NAD in experiment [17] is 22 nM (inactive). The luciferase signal in [15] was 84 AU (inactive).
For `OCC(O)C(O)C(O)CO` (stereo unspecified), the inhibition in experiment [10] was -9.83% (inactive). In addition, the red/green cell ratio (normalised) in experiment [11] was 1.02 (inactive) and 0.91 (inactive). Moreover, the normalised cell number in [11] (setting [18]) is 0.96 and 1.18; in experiment [11] (setting [19]) it was 0.97 and 1.07. Moreover, in experiment [12], the outcome was inactive. For the same compound, the fold change in [13] (setting [20]) was 0.884 (inactive); in experiment [13] (setting [21]), 0.816. Also, the cell count in experiment [13] (setting [22]) is 9100; in experiment [13] (setting [23]), 10300. Also, the z-score in [14] (setting [24]) is -0.33 (inactive); in experiment [14] (setting [25]) it was 0.446. For the same compound, the luciferase signal in [15] was 36 AU (inactive).
For the compound `OCc1ccccc1O[C@@H]1O[C@H](CO)[C@@H](O)[C@H](O)[C@H]1O`, the inhibition is -10.9% in experiment [1] and 16.9% (inactive) in [10]. For the same compound, the score in experiment [2] amounted to 1.23. In experiment [3], this compound yielded a rescue above control of -13.2. Besides, in experiment [4], the cytochrome c release ratio stood at 0.94. The inhibition of aggregation in experiment [5] was found to be 25.2%. Also, in experiment [6], the glutamate uptake change is -4.1%. The aggregation suppression score in [7] was 1.3. Besides, in experiment [9], the parasite load remaining is 107% (inactive) and 32.5% (inactive). In addition, in experiment [9], the viability was 66.8% and 91.3%. Also, in experiment [11], the red/green cell ratio (normalised) was 0.91 (inactive). Besides, the normalised cell number stood at 0.63 in experiment [11] (setting [18]) and 0.57 in experiment [11] (setting [19]). Besides, the call in experiment [12] was inactive. Moreover, the fold change in experiment [13] (setting [20]) is 0.934 (inactive); in [13] (setting [21]), 2.93. Moreover, the cell count was 12100 in [13] (setting [22]) and 13000 in experiment [13] (setting [23]). Besides, the remaining NAD in experiment [17] was 10 nM (inactive). Also, the luciferase signal in [15] was 72 AU (inactive).
